Results published in ChEMBL document CHEMBL3988442, “University of Dundee, Small-Polar-MMV Screening Library” (2021).
Among all 53,000 compounds or so, about 900 (1.7%) showed an effect of 50% or more. This is one part of a sample in which strong results are shown more often than they occur.

test system: Mycobacterium tuberculosis; experiment: Cornell - Phenotypic assay to identify agents that inhibit growth of Mycobacterium tuberculosis; assay type: functional; design: scale not given: direction of the effect not stated beside the values; conditions: 10 mM as filed; unlikely as a test dose

Compound	Percent Effect [%]
Cc1cnn(CCNCc2csc(C)n2)c1	2.389
CN(C(=O)Cc1cccs1)C1CCN(c2ccccn2)CC1	-44.78
Cc1nc(C2CCCNC2)nc2c1CCCN2Cc1ccccn1.Cl.Cl (configuration not stated)	10.21
Cc1ccc(CN2CC[C@H]3OCC[C@@H](c4nc(C)no4)[C@H]3C2)cc1	12.84
CCOc1ccccc1-n1c(C2CC(=O)N(C)C2)n[nH]c1=O (configuration not stated)	-16.7
CC(C)NC(=O)NCC(Cc1ccc(F)cc1)C(N)=O (configuration not stated)	-16.75
CC(=O)c1cccc(NC(=O)Cn2nc(-c3cccs3)oc2=O)c1	-19.71
COc1ccccc1NC(=O)Cn1c(=O)nc(N)c2cc(C)sc21	-16.18
CCc1nnc(CN(C)c2nccc(CCC(F)(F)F)n2)o1	6.8
O[C@@H]1CN(Cc2cc(Cl)cc3cccnc23)C[C@@H]1O	5.63
O=C(CC1CCCC1)NCCS(=O)(=O)N1CCN(c2ccccn2)CC1	-6.415
Oc1nc(N2CCOCC2)nc2c1CCN(Cc1cccc(F)c1)CC2	-50.2
COc1ccc(NC(=O)CCn2nc(-c3cccs3)oc2=O)cc1OC	-4.295
COCCCN(C)c1nc(-c2ccncc2)nc(C)c1C	79.79
O=C(c1ccc[nH]1)N1CCOCC12CCCC2	-33.44
O=C(NCC1CCOC1)c1cc(-c2ccc(Cl)cc2)n[nH]1 (configuration not stated)	-7.527
Cc1nc(-c2ccccc2)nc2c1CCN(Cc1nccn1C)CC2	6.349
CCc1ccc(C(=O)N2CCC(Nc3ccc(C)nn3)CC2)o1	29.19
CCn1cc2c(n1)C(COC)CN(Cc1ccoc1)C2 (configuration not stated)	-14.11
Cc1ncncc1C(=O)N1CCOC(C(=O)NC2CCCC2)C1 (configuration not stated)	-44.04
COC(=O)Nc1nc2c(s1)CN(C(=O)NCc1cccs1)CC2	35.61
CCN1c2ccc(-c3cncn3CC(=O)NC(C)(C)C)cc2CC1C.Cl (configuration not stated)	-3.554

Compound	Percent Effect [%]
Cc1cc(C)c(C(=O)N(C)CCN(C)C(=O)OC(C)(C)C)[nH]1	68.36
O=C(C1CC1)N1CCC2(CC1)OCCO2	-14.17
CCC(NC(=O)c1nn(C)cc1C(=O)O)c1ccc(C)cc1 (configuration not stated)	2.527
O=C1CO[C@H]2CN(Cc3cccc4[nH]ccc34)C[C@@H]2N1C1CCOCC1	103.3
CC(C)CCN1C(=O)C2(NC(=O)c3ccccc3O2)c2ccccc21 (configuration not stated)	40.69
COc1ccc(CN2CCC3(CCCN(C)C3=O)C2)c(OC)c1C (configuration not stated)	52.12
O=C(C1CC1)N(Cc1ccc2cc[nH]c2c1)C1CC1	42.2
CO[C@@H]1CCN(C(=O)c2cc(C)on2)C[C@@H]1Cc1ccccc1	-19.48
Cc1cc(-c2cnc(NCc3ccncc3)nc2C(C)C)on1	71.23
Cc1cc(=O)[nH]c(-n2nc(C3CC3)cc2N)n1	39.12
COCCCNCc1cc(O)c2cc(C)cc(C)c2n1	3.207
O=C(CC(SC1CCCCC1)C(=O)O)c1ccc(Br)cc1 (configuration not stated)	52.8
OC1CN(c2nc3c(C(F)(F)F)cccc3s2)C1	-37.29
Cc1noc(NC(=O)c2ccc(Br)s2)n1	105.7
COc1ccc(-c2noc(CN3CC(n4cc(C)cn4)C3)n2)cc1	22.62
O=C(N[C@H]1CN(c2ccncc2)C[C@@H]1C1CC1)C1CCOCC1	6.471
Cl.Cl.O=C1NC2(CCNCC2)CC1c1ccncc1 (configuration not stated)	-12.16
CN(C)CCNc1cc(-c2ccccc2C(N)=O)c2cc[nH]c2n1	-19.65
CCCOc1ccccc1CCCNc1ncnc2oc(C)nc12	30.24
CCOC(=O)c1cc(C(C)(O)CCC=C(C)C)on1 (configuration not stated)	106.6
Cc1cn2c(n1)CCC(NC(=O)CCCn1cncn1)C2 (configuration not stated)	-12.33
Cc1nc(C)c(C(=O)N2CCCC2(C)C(=O)NC2CCCC2)s1 (configuration not stated)	-2.69

Compound	Percent Effect [%]
O=C(c1ccc[nH]1)N1CCOCC2(C1)CN(c1ccccc1)C(=O)CO2 (configuration not stated)	34.74
CNc1ccc(C2CN(c3cc(C)nc(N)n3)CCO2)nc1 (configuration not stated)	24.16
Clc1ccc(CNc2ccc(Cl)cn2)cc1	-25.47
CCN(CC)CCCNCc1cc2cc(C)ccc2[nH]c1=O	4.422
Cc1cccc(CN2C[C@@H]3COC[C@]3(CNC(=O)C3CCC3)C2)c1.O=C(O)C(F)(F)F	0.1331
COCCn1ccc(=O)c(OCC(=O)Nc2ccc(Br)cc2)c1C	27.51
Cc1cc(OCC(=O)NC(C)c2ccc(N3CCOCC3)cc2)no1 (configuration not stated)	4.093
Fc1cnc(N2CCOC3(CCN(Cc4ccsc4)CC3)C2)nc1.O=C(O)C(F)(F)F.O=C(O)C(F)(F)F	103.8
CNc1cc(-c2ccccc2CN)c2cc[nH]c2n1	23.62
CCN1CCCC(NC(=O)CCn2c(C(F)F)cc3cccnc32)C1 (configuration not stated)	6.84
CNc1nc2c(s1)C(c1cccc(Cl)c1Cl)CC(=O)N2 (configuration not stated)	35.33
Cc1ncccc1CNCC1CCN(CC(C)O)CC1 (configuration not stated)	-13.7
CN(Cc1cncnc1)[C@@H]1CN(C(=O)C2CC2)[C@@H]2CCCO[C@H]12.O=C(O)C(F)(F)F	10.43
COc1ccc(NC(=O)C2CC(=O)n3cnnc3S2)cc1 (configuration not stated)	106.3
Cc1nc2c(c(NCc3ccc(-c4ccccn4)s3)n1)CCNCC2	10.6
COc1ccc(CNC(Cc2ccsc2)c2ccc(C)cn2)cc1OC.Cl (configuration not stated)	26.36
CCCc1nc(N2CCN(CC)CC2)c2c(n1)c(C)nn2CC	19.74
Cl.O=C(CCN1CCCCC1)Nc1c2c(cc3c1CCC3)CCC2	-6.194
Cc1ccc(-c2noc(C3CCN3C(=O)c3cc[nH]n3)n2)s1 (configuration not stated)	52.32
CCc1nnc2sc(-c3cc(C(C)C)n[nH]3)nn12	-59.74
COc1cccc(-c2noc3c2CN(c2ncnc4c2CCC4)CC3)c1	35.28
COCCC(=O)N1CCCC([C@@H]2C[C@H](C(F)F)n3ncnc3N2)C1 (some centres not stated)	3.93

Compound	Percent Effect [%]
Br.O=C(CN(C1=NCCCC1)c1ccccc1)c1ccccc1	-16.62
CCn1cc(S(=O)(=O)NC(=O)CCc2c[nH]c3ccccc23)cn1	53.27
CCc1nnc(CN(CC)C(=O)C2CC(=O)N(C3CC3)C2)o1 (configuration not stated)	3.101
CCN1CCn2c(C)cnc2C12CCN(C(=O)C(C)C)CC2.O=C(O)C(F)(F)F.O=C(O)C(F)(F)F	14.47
COc1cccc(CN(C)Cc2c(C)noc2C)c1OC	-9.272
Cc1noc(C)c1CNC(=O)Nc1ccc(N2CCOC2=O)cc1	-58.42
CCCN1CCN(Cc2cc(Cl)cc(Cl)c2)[C@H]2CS(=O)(=O)C[C@H]21	-17.23
c1ccc(Cc2nc(CNC3CCOC4(CCOCC4)C3)no2)cc1 (configuration not stated)	8.637
COCCOc1ncccc1CNCc1c(C)nn(C)c1N(C)C	87.98
COc1cccc(CNCc2ccccc2Cl)c1O	-0.8125
Br.COc1ccc(OCCc2cc(C3CCN(CC(C)C)C3)n[nH]2)cc1 (configuration not stated)	44.88
O=C(Nc1nc2c(s1)CCC2)NC1CCCC1	34.54
Cc1nnc(NCC2(c3ccccc3)CCC2)c(C#N)c1C	47.49
Cc1c(CN2CCOCC2)c(O)n(CCc2ccccc2)c(=O)c1C#N	66.79
O=C(C1CCC1)N1C[C@@H]2CCN(c3cccnc3)C[C@@H]2C1.O=C(O)C(F)(F)F	-17.68
CN(Cc1nnc(C2CC2)n1C)C1CCN(Cc2ccncc2)C1 (configuration not stated)	-21.05
Cc1cc(N2CCC(O)(CN(C)C(=O)CCN)C2)c2cnccc2n1 (configuration not stated)	27.99
C[S+]([O-])c1nncn1CC(=O)c1cccc(Cl)c1 (configuration not stated)	12.76
O=c1c2cc3c(cc2nnn1Cc1cccc(F)c1)OCCO3	-9.384
Cc1ccc([C@]2(O)CC[C@H]3CN(Cc4cccc(F)c4F)C[C@H]32)nc1.O=C(O)CC(O)(CC(=O)O)C(=O)O	-20.35
Cc1noc([C@H]2C[C@H]3OCC[C@H]3N(Cc3ccc(F)cc3)C2)n1.O=C(O)C(F)(F)F	52.79
CC(C)CC(=O)Nc1ccccc1Oc1ccsc1C(=O)O	8.037

Compound	Percent Effect [%]
Cc1cnn(C2CCCN(C(=O)c3cc(C)sc3C)C2)c1 (configuration not stated)	1.503
COc1cccc(CN2CCCCCC2c2cccc(F)c2)c1O (configuration not stated)	45.8
Cc1nc2c(c(NCc3cnc4c(c3)CCC4)n1)CNC2	4.431
CCOCCNC1(c2ccc(Cl)cc2)CCOCC1	-7.005
COc1ccc(NC(=O)CNc2cccc3c2CCCC3)c(OC)c1	76.54
Cc1cc(-c2cnc(N3CCC(O)CC3)nc2-c2cccnc2C)on1	-33.62
Cc1cccnc1CN(C)C(C(=O)O)c1ccc(-c2ccn[nH]2)cc1 (configuration not stated)	83.57
Fc1cc(Oc2ccc(C(F)(F)F)cn2)cc(F)c1CN1CCCC1	17.52
NC(=O)CCNCc1c(Cl)cccc1N1CCCC1	-9.412
CC(C)Nc1nc(N2CCCC2)nc2c1CN(C(C)C)CC2	61.73
Cc1noc(-c2cnc(NCC3CCCO3)nc2-c2ccco2)c1C (configuration not stated)	34.64
CCc1cnc(CN(C)C2CCN(Cc3nnc(C4CC4)n3C)C2)o1 (configuration not stated)	31.65
O=C(c1ccncc1)N1CCC(Cc2cnc3[nH]ccc3c2)CC1	-105.2
CC1CCN(C(=O)NCCc2cc(F)ccc2F)C1 (configuration not stated)	29.01
O=C(c1cnco1)N1CCC(Cc2cnc3ccccc3c2)CC1	64.83
COc1cccc(CC(=O)N2CCCC2c2nc(C)c(F)c(O)n2)c1 (configuration not stated)	-107.1
O=C(O)c1cc(/C=C/c2ccc3ccccc3c2)ncn1	74.73
COC(=O)C1=NN2C(=NS(=O)(=O)c3ccccc32)N1	46.07
Cc1nc(-n2nc(-c3cccs3)cc2N)[nH]c(=O)c1C	75.1
